In PubChem BioAssay (NCI):
Compounds without any hit were thinned out: in the full panel of roughly 83,000, 20% have a hit.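 Step 1: grow cells in 96-well plates. Step 2: add test compound at a single concentration. Step 3: incubate 48 h. Step 4: record percent growth.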 The source made the active and inactive calls. How the source made its calls: active means growth percent below 10; inactive means the rest.

System: NCI-H23 lung
Test: NCI-60 one-dose screen, 48 h (100 = growth as untreated, 0 = no growth, -100 = all killed)
Details: 10 µM unless noted

Row | SMILES | growth
1 | NC(=O)n1c(=O)n(-c2cccc(C(F)(F)F)c2)c(=O)c2cc(-c3ccc(F)cc3F)ccc21 | -6% (active)
2 | Cn1c(SCC(=O)c2ccco2)nc2ccccc2c1=O | 97.4% (inactive)
3 | C=C(C)[C@@H]1CC[C@]2(C(=O)O)CC[C@]3(C)[C@H](CC[C@@H]4[C@@]5(C)C/C(=C/c6ccccn6)C(=O)C(C)(C)[C@@H]5CC[C@]43C)[C@@H]12 | 38.6% (inactive)
4 | CCc1cc2c(cc1Cl)nc1c(=O)[nH]c(=O)nc-1n2CCOCC(C)(C)C | 72.1% (inactive)
5 | O=C(Nc1ccc(N2CCOCC2)cc1)Nc1ccc2c(ccn2C(=O)c2cccc(F)c2)c1 | 66.7% (inactive)
6 | C#CCOc1cccc(-c2nc(N)nc(Nc3ccccc3SSc3ccccc3Nc3nc(N)nc(-c4cccc(OCC#C)c4)n3)n2)c1 | -6.17% (active)
7 | CN1CCN(Cc2ccc(NC(=O)c3cncc(C#Cc4cnc5ccc(OCCCS(C)(=O)=O)nn45)c3)cc2C(F)(F)F)CC1 | -50.9% (active)
8 | CNC(=O)c1cc(-n2ccc3cc(NC(=O)Nc4ccc(N5CCN(C)CC5)c(C(F)(F)F)c4)ccc32)ccn1 | 88.6% (inactive)
9 | Nc1cc(C(=O)N/N=C\c2ccc(OC(F)F)c(OC3CCCC3)c2)nn1CC(O)c1ccccc1 (stereo not given) | 95.7% (inactive)
10 | CNC(=O)Nc1ccc(Nc2cc(-c3ccc(-n4cccn4)cc3)[nH]n2)c(C)c1 | 102% (inactive)
11 | Cc1nc(/N=C(N)/N=C(\N)c2cccc(Br)c2)sc1C | 59.7% (inactive)
12 | Brc1cccc(-c2cc(-c3ccc4c(c3)OC=CO4)[nH]n2)c1 | 58.2% (inactive)
13 | Cc1ccc2c(n1)C(=O)C(Cl)=C(Nc1ccc(C)c(C)c1)C2=O | 11.7% (inactive)
14 | CN1CCN(Cc2ccc(NC(=O)c3cncc(C#Cc4cnc5ccc(N)nn45)c3)cc2C(F)(F)F)CC1 | 4.35% (active)
15 | O=C1[C@@H]2Cc3c([nH]c4ccccc34)[C@@H](c3ccc(Cl)cc3)N2C(=O)CN1C1CCN(Cc2ccccc2)CC1 | 72.4% (inactive)
16 | CN1CCN(c2ccc(C(=O)/C=C/c3cc(F)cc(C(F)(F)F)c3)cc2)CC1 | 72% (inactive)
17 | CCCc1cc2cc(-n3nc(CC)c4c3CC(C)(C)CC4=O)cc(NC3CCC(O)CC3)c2c(=O)[nH]1 (stereo not given) | 18.3% (inactive)
18 | O=C1[C@@H]2Cc3c([nH]c4ccccc34)[C@H](c3ccc(Br)cc3)N2C(=O)CN1C1CCN(Cc2c(Cl)cccc2Cl)CC1 | 91.7% (inactive)
19 | CC1(C)CC[C@]2(C(=O)NCCCCCCN(CCCN)CCCN)CC[C@]3(C)C(=CC[C@@H]4[C@@]5(C)CC[C@H](O)C(C)(C)[C@@H]5CC[C@]43C)[C@@H]2C1 | 105% (inactive)
20 | N#Cc1c(-c2cccs2)cc(-c2cnccn2)nc1SCC(=O)N/N=C/c1ccccc1 | 40.8% (inactive)

Row | SMILES | growth
21 | Cc1ccc(S(=O)(=O)NCCCNc2nccc(-c3[nH]c(-c4ccccc4)nc3-c3ccc(F)c(O)c3)n2)cc1 | 96.2% (inactive)
22 | COc1ccc2c(c1)c(-c1nc(N)nnc1-c1c[nH]c3ccccc13)cn2C | 47.7% (inactive)
23 | COC(=O)c1ccc(NC2=C(Cl)C(=O)c3nc(C)ccc3C2=O)cc1 | 54.8% (inactive)
24 | N#Cc1c(-c2cccs2)cc(-c2cnccn2)nc1SCC(=O)N/N=C/c1ccncc1 | 102% (inactive)
25 | Cc1ccc2c(n1)C(=O)C(Cl)=C(Nc1cccc(C(F)(F)F)c1)C2=O | 52.3% (inactive)
26 | C#CCN(C)CCCOc1ccc(NCc2ccc(/C=C/C(=O)NO)cc2)cc1Cl | -24% (active)
27 | CC1=C(SCC(=O)OCCCCCC(C)C)C(=O)c2ccccc2C1=O | 89% (inactive)
28 | Cc1ccc2c(n1)C(=O)C(Cl)=C(Nc1ccc(C#N)cc1)C2=O | 92.3% (inactive)
29 | COc1cccc(N2CCN(C3=C(Cl)C(=O)c4ncccc4C3=O)CC2)c1 | 60.3% (inactive)
30 | Clc1ccc2[nH]cc(-c3cncn3CCc3ccc4c(c3)OCO4)c2c1 | 62.9% (inactive)
31 | CN1CCN(c2ccc(Nc3nc(NCCNS(=O)(=O)c4ccc5ccccc5c4)c4sccc4n3)cc2)CC1 | 84.3% (inactive)
32 | Cc1[nH]c(C(=O)Nc2ccc(C(=O)NCC3CCNCC3)cc2OC(C)C)c(Cl)c1Cl | 83% (inactive)
33 | Nc1ncc(-c2ccc3ncnc(NCc4ccccc4)c3c2)cn1 | 55.4% (inactive)
34 | O=C(NNc1nc2cc(F)cc(F)c2n2cccc12)c1cccnn1 | 21.7% (inactive)
35 | CCCc1[nH]c(-c2cc(N)ccc2Cl)c2c1C(=O)CCCC2 | 93.3% (inactive)
36 | O=C(CSc1nnc(-c2ccc(Cl)cc2)n1-c1ccccc1)Nc1ccccc1Cl | 48.5% (inactive)
37 | CN(C)S(=O)(=O)c1ccc(-c2nc(C(Cl)Cl)nc3cc(-c4ccc(F)cc4)nn23)cc1 | -3.27% (active)
38 | C1=CC(c2nn3c(-c4ccccc4)nnc3s2)=Cc2ccccc2O1 | 75.8% (inactive)
39 | COc1ccccc1N1CCN(C2=C(Cl)C(=O)c3ncccc3C2=O)CC1 | 56.3% (inactive)
40 | O=C(COc1ccc(/C=C2\C(=O)Nc3ccc(F)cc32)cc1)Nc1ccccc1 | 95% (inactive)
